# Reference: PubChem BioAssay (NCI)
# This is part of a sample that, as a whole, favours compounds with a hit. Of some 83,000 tested, about 20% had one in any assay.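 Single-dose data. Exposure time 48 hours. Values below 10 considered active.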 A number with no mark means an inactive call. Calls of active or inactive are those of the source.
# How the values were obtained:
# Assay in all cases: NCI-60 one-dose screen, 48 h (100 = growth as untreated, 0 = no growth, -100 = all killed)
# Settings in all cases: 10 µM unless noted
# NCI-H23 lung = system: NCI-H23 lung
# NCI-H322M lung = system: NCI-H322M lung
# HOP-62 NSCLC = system: HOP-62 NSCLC
# NCI-H460 lung = system: NCI-H460 lung
# HOP-92 NSCLC = system: HOP-92 NSCLC
# NCI-H522 lung = system: NCI-H522 lung
# A549/ATCC NSCLC = system: A549/ATCC NSCLC
# 786-0 renal = system: 786-0 renal
# COLO 205 colon = system: COLO 205 colon
# DU-145 prostate = system: DU-145 prostate
Compound,growth (NCI-H23 lung),growth (NCI-H322M lung),growth (HOP-62 NSCLC),growth (NCI-H460 lung),growth (HOP-92 NSCLC),growth (NCI-H522 lung),growth (A549/ATCC NSCLC),growth (786-0 renal),growth (COLO 205 colon),growth (DU-145 prostate)
O=C(c1nc2ccccc2[nH]1)C1C(c2cccc([N+](=O)[O-])c2)C2CC3CCCCC3N2[C@@]12C(=O)Nc1cc(Cl)ccc12 (stereo not given in full),37.3%,42.2%,48.1%,9.08% (active),16.9%,52.4%,17.8%,25.6%,12.6%,27%
CCOc1ccccc1CN1CCc2nc3cc(C(C)(C)C)[nH]n3c(=O)c2C1,97%,101%,99.6%,107%,112%,77.1%,112%,90.8%,112%,115%
O=C(NC(=S)Nc1cccc(NC(=S)NC(=O)c2ccccc2)c1)c1ccccc1,69.1%,89%,52.5%,46.4%,34.8%,-9.46% (active),57.6%,76.5%,56.5%,77.5%
Cc1cc2c(c(C)c1Cl)C(=O)/C(=C/c1ccco1)O2,87.9%,99.2%,96.7%,94.7%,129%,85.3%,103%,105%,113%,103%
CS(=O)(=O)Nc1ccc(C(=O)NC(C(=O)NO)c2ccc(-c3cccc(F)c3)cc2)cc1 (stereo not given),45.6%,53.5%,99.1%,89.7%,-8.77% (active),30%,103%,72.8%,109%,83.5%
CCOC(=O)c1cnc2ccc(Cl)cc2c1NCCCN(C)C,22%,10.4%,8.63% (active),1.86% (active),41.1%,-17.5% (active),4.15% (active),8.14% (active),31.4%,19.2%
Cc1ccc(S(=O)c2ccc([N+](=O)[O-])c3nonc23)cc1 (stereo not given),102%,110%,112%,99.5%,109%,-60.1% (active),101%,102%,-39.7% (active),112%
O=C(Nc1ccc(Cl)cc1F)c1cc(Br)ccc1O,4.02% (active),7.3% (active),1.76% (active),4.27% (active),-12.8% (active),-12.9% (active),7.61% (active),3.02% (active),51.5%,17.2%
COc1cc(C#N)cc2[nH]c(=O)oc12,104%,106%,103%,110%,95.5%,103%,101%,98.7%,105%,99%
CN(C)c1ccc(/C=C/c2ccnc3c(O)cccc23)cc1,34.8%,28.7%,20.3%,0.902% (active),53.5%,-10.9% (active),3.5% (active),-10.5% (active),99.7%,13.9%
COc1ccc(OC)c(/C=C/C(=O)c2c(C)nc3ccccc3c2/C=C/c2ccccc2)c1,58.8%,78.5%,90.7%,28.6%,48.5%,23.7%,55.8%,89.2%,86.4%,54.2%
CSc1nc2c(c(=O)[nH]1)N=C1c3ccccc3C(=O)C1C(c1ccc(F)cc1)N2 (stereo not given),83.7%,92.3%,63.6%,51.7%,58.3%,75.9%,56.3%,71.5%,53.4%,103%
CCN1C(=O)N(CC)C2Nn3c(s/c(=C\c4ccccc4F)c3=O)=NC21 (stereo not given),41.8%,59.4%,59.3%,21.6%,67.5%,27.5%,31.6%,49.3%,7.99% (active),37.4%
O=C1N=c2ccccc2=C1c1sc(=Nc2ccccc2)n(Nc2ccccc2)c1O,102%,107%,100%,101%,102%,90.9%,108%,101%,116%,115%
COc1ccc(/C=c2\sc3n(c2=O)NC2C(N=3)N(C)C(=O)N2C)cc1 (stereo not given),96.6%,92%,101%,108%,100%,86.6%,99.8%,97.7%,102%,110%
O=C(NN1C(=O)CSC1c1ccc(Cl)cc1)c1[nH]c2ccc(F)cc2c1-c1ccccc1 (stereo not given),57.8%,82.1%,78.1%,5.13% (active),46.5%,74.4%,26.9%,65.8%,13.6%,77.2%
CCN1C(=O)N(CC)C2C1NN=c1s/c(=C3\C(=O)N(C(C)C)c4ccccc43)c(=O)n12 (stereo not given),28.8%,52.6%,38.7%,5.6% (active),54%,-3.38% (active),16.5%,30.6%,-16% (active),3.71% (active)
S=C1NC2(c3ccccc3)CCC(=S)N2c2ccccc21 (stereo not given),103%,95.8%,98.2%,108%,99.1%,90.7%,101%,104%,117%,115%
O=C(COc1cc(O)c2c(=O)cc(-c3ccccc3)oc2c1)Nc1ccccc1,83.7%,85.6%,101%,61.6%,89.9%,81.5%,84.6%,81.9%,108%,81.5%
CN1C(=O)N(C)C2Nn3c(s/c(=C\c4ccc(Cl)cc4Cl)c3=O)=NC21 (stereo not given),61.8%,78.7%,73.2%,30.8%,89.5%,55.3%,51.4%,68.5%,22%,30.3%
CCN1C(=O)N(CC)C2Nn3c(s/c(=C4\C(=O)N(C(C)C)c5ccccc54)c3=O)=NC21 (stereo not given),36.6%,61.3%,51.8%,21.3%,13.9%,27.2%,30.4%,49.1%,7.65% (active),38%
COc1ccc(-c2c(-c3ccc(OC)c(O)c3)cnc3ncnn23)cc1,99.9%,106%,111%,108%,95.1%,96%,100%,103%,126%,105%
O=c1nc2sc3nc4ccccc4cc3cc-2s1,101%,106%,104%,106%,125%,122%,117%,103%,127%,114%
Clc1ccc(-c2nnc(COc3ccc(C4=NNC(c5ccco5)C4)cc3)o2)cc1 (stereo not given),61.5%,36.6%,105%,82.7%,76.8%,86.7%,45.6%,89.5%,105%,94.8%
COc1cccc(-c2nn(C)c3sc(C(=O)NCCN4CCN(c5ccccc5F)CC4)cc23)c1,91.2%,87.3%,81.4%,57.6%,14.9%,60.9%,74.7%,57.6%,-78.4% (active),89.4%
Cc1[nH]c2ccccc2c(=O)c1CC=C(Cl)Cl,75.4%,-47.2% (active),-7.31% (active),-74% (active),64.5%,65.7%,16.9%,-80.2% (active),35%,-22.5% (active)
CN1C(=O)N(C)C2(c3ccccc3)n3c(s/c(=C\c4ccccc4)c3=O)=NNC12c1ccccc1 (stereo not given),97.2%,95.3%,101%,91.6%,89.5%,84.3%,89.1%,98.3%,112%,93%
